We go through 92 molecules from PubChem BioAssay AID463173 (ICCB-Longwood Screening Facility, Harvard Medical School, 2010).

The whole screen tested about 52,000 compounds, of which about 1,700 (3.3%) were called active. No stated cut-off is given here; in the data, active means survival mostly below about 52% (no sharp cut-off); inactive means mostly above about 56%. The list comes from a sample in which actives are over-represented; it also holds similar structures and randomly drawn compounds.

The test system of the experiment is Wild type. Nature of the experiment: growth inhibition of S. aureus wild type versus tarO mutant, primary screen, teichoic acid synthesis inhibitors, RN4220, OD600 (AID 463173). The following applies: S. aureus RN4220 wild type/DeltatarO growth, OD600, 18 h, active compounds read low, screened at 18.75 µg/mL (by protocol).
`Cc1ccccc1Cn1c(CCCNC(=O)C2CCCCC2)nc2ccccc21`: the survival is 101% (inactive). In the case of `COc1ccc(NC(=O)c2ccc(NC(=O)CCS(=O)(=O)c3cccs3)cc2)cc1Cl` it was 81% (inactive); in that of `Cc1cccc(-c2noc(-c3ccc(N4CCCC4)c([N+](=O)[O-])c3)n2)c1`, 81% (inactive).

In the case of `Cc1cc(NS(=O)(=O)c2ccc3nc(-c4ccccc4)[nH]c3c2)ccc1Br`, the survival is -4% (active). In the case of `CN(CC(=O)Nc1cccc(C#N)c1)S(=O)(=O)c1cc2c(cc1Cl)NC(=O)CO2` it was 129% (inactive); in that of `C#CCSc1nc(-c2ccccc2)cc(-c2ccccc2)c1C#N`, 70% (inactive). In the case of `CCCCN(CC)c1nc(-c2ccccc2F)nc2ccccc12`, the survival was 71% (inactive). For the molecule `CCOC(=O)c1cnc2c(Cl)c(Cl)ccc2c1Nc1ccc(N(C)C)cc1`, the survival is 80% (inactive). The result for `Cc1ccccc1Cn1c2ccccc2c2cnn(CC(=O)N3CCC(C)CC3)c(=O)c21` reads 12% (active); that for `Cc1ccc(OCC(=O)Nc2nnc(SCc3cc(=O)n4cc(C)ccc4n3)s2)cc1`, 1% (active). The result for `Cc1ccc(C(=O)NCCSc2c(C)[nH]c3ccccc23)cc1C` reads 19% (active); that for `Cc1c(Cl)cccc1NC(=O)CCOc1ccccc1`, 145% (inactive). In the case of `CCOc1cc(C2CC(=O)Nc3cc4c(cc32)OCCO4)ccc1O` (configuration not stated) it was 78% (inactive); in that of `Cc1ccc(N2CCN(S(=O)(=O)c3cc(C(=O)Nc4cc(Cl)cc(Cl)c4)ccc3F)CC2C)cc1` (configuration not stated), 71% (inactive).

As for `CCC(=O)N1CCc2cc(S(=O)(=O)NC(C(=O)NCCc3ccccc3)C(C)C)ccc21` (configuration not stated), the survival was 83% (inactive). The result for `Cc1ccc(C)c(NC(=O)N2CCN(C(=O)c3nsc4ccccc34)CC2)c1` reads 69% (inactive); that for `CCn1c(CNc2cccc(Cl)c2)nnc1SCc1ccccc1`, 105% (inactive). In the case of `O=C(CSc1nc2ccsc2c(=O)n1Cc1ccccc1Cl)NCc1ccc(Cl)cc1` it was 75% (inactive); in that of `CNC(=O)CSc1ncnc2sc3c(c12)CCCC3`, 104% (inactive). With `Cc1cccc(NC(=O)CCNS(=O)(=O)c2ccc3c(c2)CCCC(=O)N3)c1C`, the survival is 80% (inactive).

As for `O=C(Nc1cccc(C(=O)OCc2cc(=O)n3nc(C4CC4)sc3n2)c1)c1ccc(F)cc1`, the survival was 81% (inactive). The result for `Cc1csc2nc(-c3cccc(NC(=O)c4c(F)cccc4F)c3)cn12` reads 121% (inactive); that for `COC(=O)CNC(c1ccccc1)c1cc(Br)ccc1NC(=O)c1ccccc1` (configuration not stated), 62% (inactive); that for `CCOc1ccc(CCNC(=O)c2nnc(Cc3cc(OC)c(OC)c(OC)c3)o2)cc1OCC`, 85% (inactive). The result for `CCOc1ccc(-c2c(C)nn3c(-c4ccccc4)c(C(=O)NCCOC)cnc23)cc1OCC` reads -6% (active); that for `CCCCC(CC)Cn1c(Oc2ccccc2)nc2c1c(=O)n(C)c(=O)n2C` (configuration not stated), -2% (active). In the case of `Cc1ccc(C(=O)N/C(=C/c2ccco2)C(=O)Nc2nccs2)cc1`, the survival is 81% (inactive). Turning to `CCCCSc1ncnc2c1c(-c1ccccc1)cn2-c1cccc(F)c1`, the survival is 84% (inactive). For the molecule `Fc1ccc(CNc2nc(-c3ccccc3)cc(C(F)(F)F)n2)cc1`, the survival was -3% (active). In the case of `Cc1cc(C)n2nc(CNS(=O)(=O)c3ccc(F)cc3)nc2n1` it was 88% (inactive); in that of `CCOc1ccc(-c2cc3nc(C4CCN(C(=O)OC(C)(C)C)CC4)c(C(=O)Nc4ccc(C)c(F)c4)cn3n2)cc1`, 86% (inactive); in that of `O=C(NC1CCCCC1)c1ccc(Cn2c(SCc3ccc(F)cc3)nc3cccnc32)cc1`, 0% (active). Turning to `CCCN1CCN(c2cc3c(cc2F)c(=O)c(S(=O)(=O)c2ccc(CC)cc2)cn3CC)CC1`, the survival is 70% (inactive). The result for `COc1cccc(OCc2nc3ccccc3n2CCOc2ccc(C)cc2)c1` reads 62% (inactive); that for `CC(=O)Oc1cn(C(C)=O)c2ccccc12`, 84% (inactive); that for `Cc1ccc(Sc2c(C)nn(C(C)(C)C)c2OC(=O)CC(C)C)cc1`, -8% (active). The result for `CCc1ccc(S(=O)(=O)c2cnc3ccc(OC)cc3c2N2CCCC(C)C2)cc1` (configuration not stated) reads 2% (active). The result for `Cc1ccccc1CSc1nc2cc(C(=O)NC3CCCC3)ccc2c(=O)n1Cc1ccccc1` reads 94% (inactive); that for `Cc1cc(O)c(C(=O)c2cnc3c(c2)COc2ccccc2-3)cc1Cl`, 64% (inactive). On to `COCCCNc1ncnc2c1cnn2-c1ccc(F)cc1`, for which the survival is 82% (inactive). The result for `CC1CCCN(c2nc(-c3ccccc3O)nc3ccccc23)C1` (configuration not stated) reads -3% (active); that for `CCn1cc2nc(SCc3cccc(C(F)(F)F)c3)n(Cc3ccc(Cl)cc3)c(=O)c2n1`, 146% (inactive). In the case of `CC1=C(C(=O)OC2CCCC2)C(c2c(F)cccc2Cl)CC(=O)N1` (configuration not stated) it was 87% (inactive); in that of `Cc1ccc(C)c(N2CCN(S(=O)(=O)c3ccc4[nH]c5c(c4c3)CCCC5)CC2)c1`, -4% (active); in that of `COc1ccc(OC)c(CNC(=O)Cc2ccc(NC(=O)N3CCSc4ncccc43)cc2)c1`, 64% (inactive). In the case of `Cn1c(=O)c(=O)n(C)c2cc(N3CCOCC3)c(NS(=O)(=O)c3ccc(Cl)cc3)cc21` it was -3% (active).

For the molecule `Cc1ccc(C)c(NC(=O)c2nc(S(=O)(=O)Cc3ccc(F)cc3)ncc2Cl)c1`, the survival is 109% (inactive). The result for `CCc1ccc(N(CC(=O)NCC2CCCO2)S(C)(=O)=O)cc1` (configuration not stated) reads 112% (inactive); that for `Nc1nc2n(n1)C(c1cccs1)CC(c1ccc(Cl)cc1Cl)N2` (configuration not stated), 106% (inactive).

For the molecule `N#C/C(=C\c1ccc(-c2ccc(F)cc2F)o1)c1nc2ccccc2[nH]1`, the survival was 38% (inactive). The result for `CCN1CCN(CCCNC(=O)c2cc3c(s2)-c2c(C)cccc2OC3)CC1` reads 87% (inactive); that for `O=C(NCCCc1ccccc1)c1nn(-c2ccccc2F)nc1CO`, 89% (inactive); that for `CCc1ccc(NC(=O)Cn2c(=O)n(CCC(=O)NCCc3ccc(OC)c(OC)c3)c(=O)c3ccccc32)cc1`, 102% (inactive). The result for `COc1ccc(S(=O)(=O)N(CC(=O)N2CCC(C)CC2)c2ccc(C)cc2)cc1` reads 89% (inactive); that for `Oc1ccc(Br)cc1C=Nc1cccc(-c2nc3ccccc3o2)c1`, 111% (inactive). With `Cc1ccc(C(=O)NCC(c2ccco2)S(=O)(=O)c2ccccc2)cc1C` (configuration not stated), the survival is 72% (inactive). In the case of `COc1cccc(NS(=O)(=O)c2ccc3[nH]cc(C(=O)NCCc4ccc(C)cc4)c(=O)c3c2)c1` it was 124% (inactive); in that of `CCn1c(=O)c2cc(C(=O)NCCCN3CCN(C)CC3)sc2c2ccccc21`, 124% (inactive). In the case of `COc1ccccc1C(=O)NC1(C(F)(F)F)C(=O)NC(C)=C1C#N` (configuration not stated) it was 90% (inactive). In the case of `CCCSc1ncnc2c1c(-c1ccccc1)cn2-c1ccccc1OC` it was 1% (active); in that of `FC(F)(F)c1cccc(-c2nnn3c2nc(NC2CCCCC2)c2ccccc23)c1`, 28% (inactive); in that of `CCOc1cc(CNc2ccc(O)cc2)ccc1OCc1ccc(Cl)cc1`, 10% (active). Turning to `Cc1ccc(C)c(CS(=O)(=O)c2cn(CC(=O)N(C(C)C)C(C)C)c3ccccc23)c1`, the survival was 77% (inactive). In the case of `O=C(O)/C(=C/C(=O)c1ccccc1)Nc1ccccc1`, the survival is 100% (inactive). The result for `CCCN(CCC)CCCNC(=O)C1CCC(CNS(=O)(=O)c2ccc(NC(C)=O)cc2)CC1` (configuration not stated) reads 66% (inactive); that for `CC(C)(Oc1ccc(Cl)cc1)C(=O)Nc1ccc(-c2nc3ncccc3o2)cc1`, 74% (inactive); that for `COc1ccc2nc3oc(C(=O)Nc4cccc(C(F)(F)F)c4)cc3cc2c1`, 66% (inactive).

`COc1cccc(CNc2ncnc3c2nnn3C)c1`: the survival is 79% (inactive). Consider `COc1ccc(Cn2c(SCc3ccc(C(=O)NCc4ccc(C)cc4)cc3)nc3cccnc32)cc1`, for which the survival is 85% (inactive). The result for `CCCCCN1C(C(=O)c2ccccc2)=C(NC(C)=O)c2ccccc2S1(=O)=O` reads 60% (inactive).

With `CC(C)c1ccc(/C=C(\C#N)c2nc(-c3ccc(O)cc3)cs2)cc1`, the survival was 0% (active).

With `CCc1cccc(NC(c2nnc(-c3ccccc3)o2)c2ccc(F)cc2Cl)c1` (configuration not stated), the survival is 70% (inactive).

For `CC(C)Oc1ccc(CNC(=O)Cc2ccc(NC(=O)N3CCSc4ncccc43)cc2)cc1`, the survival is 73% (inactive). As for `CC1CCN(S(=O)(=O)c2ccc3c(c2)c(=O)c(C(=O)N2CCN(c4cccc(Cl)c4)CC2)cn3C)CC1`, the survival was 94% (inactive). The result for `CCOC(=O)C1CCN(c2nc(-c3ccc(Br)cc3)nc3ccccc23)CC1` reads 75% (inactive); that for `Cc1ccc(-c2nnn(CC(=O)N(CC(=O)NCCC(C)C)c3ccc(F)cc3)n2)cc1`, 84% (inactive). In the case of `CCOC(=O)Cc1c(C)nc2c(-c3ccc(Cl)cc3)c(C(F)(F)F)nn2c1C` it was 49% (inactive); in that of `COc1ccc2c(c1)c(=O)c(C(=O)c1ccc(F)cc1)cn2CC(=O)Nc1ccc2c(c1)OCO2`, 91% (inactive); in that of `CCOC(=O)C1CCN(C(=O)c2cc3sc(C)cc3n2C)CC1`, 89% (inactive).

Regarding `CCOc1cc(C#N)c(NC(=O)c2cccc(S(=O)(=O)N3CCOCC3)c2)cc1OCC`, the survival was 131% (inactive). In the case of `CCOC(=O)c1cc(-c2ccccc2)n(CCC(=O)NCCc2ccccc2)c1C` it was -2% (active); in that of `CCOc1ccccc1N1CC(c2nc3ccccc3n2CCCCOc2cc(C)ccc2C)CC1=O` (configuration not stated), 43% (inactive). The result for `COc1cccc(C2C=C(c3ccc(C)c(C)c3)Nc3nnnn32)c1OC` (configuration not stated) reads 71% (inactive); that for `CCOc1ccc(-n2c(SCC(=O)Nc3cc(C)ccc3C)nc3c([nH]c4ccccc43)c2=O)cc1`, 59% (inactive); that for `CCc1ccc(-n2nc3ccc(NC(=O)COc4ccc(OC)cc4)cc3n2)cc1`, 95% (inactive). The result for `CN1c2ccccc2Oc2nnc(N3CCN(Cc4ccccc4)CC3)cc21` reads 110% (inactive).

Regarding `CC1CCc2nc3ncn(Cc4ccccc4C#N)c(=O)c3cc2C1` (configuration not stated), the survival was 71% (inactive). The result for `O=C(NCc1ccccc1)c1nc(S(=O)(=O)Cc2ccccc2)ncc1Cl` reads 42% (inactive). In the case of `CCOc1ccc(CCNC(=O)Cn2ncc3c(=O)oc4ccc(C)cc4c32)cc1` it was 80% (inactive); in that of `CCCCc1nc2c(nnn2Cc2ccccc2)c(=O)[nH]1`, 104% (inactive). In the case of `Cc1cccc(N2CCN(C(=O)c3cnc4c(C)cccn4c3=O)CC2C)c1` (configuration not stated) it was 0% (active). Take `CC(C)Cn1c(-c2cccc(Br)c2)nc2ccccc21`: the survival is 27% (active).
